PubChem BioAssay
Values without a mark were called inactive. Some of the results follow. The source made the active and inactive calls.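 The calls were made as follows, unless noted: active = mean inhibition over 43.08%, the solvent-only control mean plus 3 SD; inactive = the rest.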

Tests used:
[1] = target: Toll-like receptor 9 (Homo sapiens) (UniProt Q9NR96); test: TLR9-MyD88 association inhibitors, retest, confirmation, cell-based, CHO, BLA complementation, fluorescence, triplicate (AID 540250;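 active = mean inhibition across three repeats above about 21% taken from the earlier screen, limit read from the data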;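 also: blue over green emission ratio reports constitutive TLR9 MyD88 association via BLA complementation; 0% = DMSO vehicle wells and 100% = clavulanate BLA inhibitor wells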); settings: CCF4 FRET ratio, at 4.98 µM, stronger effect = higher value
Sequence of Toll-like receptor 9 (Homo sapiens) (Q9NR96 whole entry, looked up): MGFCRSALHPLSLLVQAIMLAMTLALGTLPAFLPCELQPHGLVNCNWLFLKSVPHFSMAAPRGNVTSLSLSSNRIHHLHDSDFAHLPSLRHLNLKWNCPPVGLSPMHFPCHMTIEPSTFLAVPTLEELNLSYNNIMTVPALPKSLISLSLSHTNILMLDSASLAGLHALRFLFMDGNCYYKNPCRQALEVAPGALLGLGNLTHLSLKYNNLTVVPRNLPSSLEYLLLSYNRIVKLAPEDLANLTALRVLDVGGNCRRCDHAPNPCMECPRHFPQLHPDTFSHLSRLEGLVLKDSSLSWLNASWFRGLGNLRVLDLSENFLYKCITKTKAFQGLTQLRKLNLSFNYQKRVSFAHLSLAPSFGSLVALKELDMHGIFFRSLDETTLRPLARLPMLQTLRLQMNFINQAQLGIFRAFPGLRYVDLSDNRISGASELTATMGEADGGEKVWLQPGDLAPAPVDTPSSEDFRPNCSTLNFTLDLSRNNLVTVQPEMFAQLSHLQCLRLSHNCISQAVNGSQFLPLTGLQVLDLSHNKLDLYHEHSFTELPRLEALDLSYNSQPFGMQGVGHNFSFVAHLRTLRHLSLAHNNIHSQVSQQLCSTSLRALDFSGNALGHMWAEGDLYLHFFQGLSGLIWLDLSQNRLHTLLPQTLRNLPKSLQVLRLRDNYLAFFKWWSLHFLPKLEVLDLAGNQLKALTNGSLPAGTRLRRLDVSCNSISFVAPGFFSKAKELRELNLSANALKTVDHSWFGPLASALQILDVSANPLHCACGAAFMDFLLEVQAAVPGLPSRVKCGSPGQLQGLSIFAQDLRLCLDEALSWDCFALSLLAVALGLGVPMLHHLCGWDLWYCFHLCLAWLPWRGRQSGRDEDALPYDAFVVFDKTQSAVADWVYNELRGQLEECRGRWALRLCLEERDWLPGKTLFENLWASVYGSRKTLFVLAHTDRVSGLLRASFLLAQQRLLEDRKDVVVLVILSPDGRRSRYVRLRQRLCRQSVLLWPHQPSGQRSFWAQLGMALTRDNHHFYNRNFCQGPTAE

[2] = beta-lactamase reporter inhibitors in CHO cells, artefact control for TLR9-MyD88 binding inhibitor project, cell-based, fluorescence (AID 540251;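 active = mean inhibition above a 50% cutoff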;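 also: counterscreen of TLR9-MyD88 hits on CMV-driven BLA in CHO-K1 cells; 0% = DMSO alone and 100% = clavulanate blocking BLA; higher means less blue over green ratio so more BLA blockade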); settings: CHO-BLA cells, CCF4 FRET ratio, at 4.98 µM, stronger effect = higher value
[3] = CHO cell viability loss – luminescence, single concentration, cytotoxicity control for TLR9-MyD88 binding inhibitor project (AID 588336; in the data active = inhibition above about 11%); settings: TLR9-MyD88 CHO cells cytotoxicity, at 4.98 µM, stronger effect = higher value
[4] = target: Nuclear receptor coactivator 3 (Homo sapiens) (UniProt Q9Y6Q9); test: SRC3 coactivator transcriptional activity inhibitors, confirmation, cell-based, luminescence, quadruplicate (AID 588792); settings: HEK293 GAL4-SRC3 luciferase reporter, at 3.6 µM, stronger effect = higher value;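 also: 0% = DMSO treated cells and 100% = gossypol at 36 µM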
Sequence of Nuclear receptor coactivator 3 (Homo sapiens) (Q9Y6Q9 whole entry, looked up, the tested form may be a part): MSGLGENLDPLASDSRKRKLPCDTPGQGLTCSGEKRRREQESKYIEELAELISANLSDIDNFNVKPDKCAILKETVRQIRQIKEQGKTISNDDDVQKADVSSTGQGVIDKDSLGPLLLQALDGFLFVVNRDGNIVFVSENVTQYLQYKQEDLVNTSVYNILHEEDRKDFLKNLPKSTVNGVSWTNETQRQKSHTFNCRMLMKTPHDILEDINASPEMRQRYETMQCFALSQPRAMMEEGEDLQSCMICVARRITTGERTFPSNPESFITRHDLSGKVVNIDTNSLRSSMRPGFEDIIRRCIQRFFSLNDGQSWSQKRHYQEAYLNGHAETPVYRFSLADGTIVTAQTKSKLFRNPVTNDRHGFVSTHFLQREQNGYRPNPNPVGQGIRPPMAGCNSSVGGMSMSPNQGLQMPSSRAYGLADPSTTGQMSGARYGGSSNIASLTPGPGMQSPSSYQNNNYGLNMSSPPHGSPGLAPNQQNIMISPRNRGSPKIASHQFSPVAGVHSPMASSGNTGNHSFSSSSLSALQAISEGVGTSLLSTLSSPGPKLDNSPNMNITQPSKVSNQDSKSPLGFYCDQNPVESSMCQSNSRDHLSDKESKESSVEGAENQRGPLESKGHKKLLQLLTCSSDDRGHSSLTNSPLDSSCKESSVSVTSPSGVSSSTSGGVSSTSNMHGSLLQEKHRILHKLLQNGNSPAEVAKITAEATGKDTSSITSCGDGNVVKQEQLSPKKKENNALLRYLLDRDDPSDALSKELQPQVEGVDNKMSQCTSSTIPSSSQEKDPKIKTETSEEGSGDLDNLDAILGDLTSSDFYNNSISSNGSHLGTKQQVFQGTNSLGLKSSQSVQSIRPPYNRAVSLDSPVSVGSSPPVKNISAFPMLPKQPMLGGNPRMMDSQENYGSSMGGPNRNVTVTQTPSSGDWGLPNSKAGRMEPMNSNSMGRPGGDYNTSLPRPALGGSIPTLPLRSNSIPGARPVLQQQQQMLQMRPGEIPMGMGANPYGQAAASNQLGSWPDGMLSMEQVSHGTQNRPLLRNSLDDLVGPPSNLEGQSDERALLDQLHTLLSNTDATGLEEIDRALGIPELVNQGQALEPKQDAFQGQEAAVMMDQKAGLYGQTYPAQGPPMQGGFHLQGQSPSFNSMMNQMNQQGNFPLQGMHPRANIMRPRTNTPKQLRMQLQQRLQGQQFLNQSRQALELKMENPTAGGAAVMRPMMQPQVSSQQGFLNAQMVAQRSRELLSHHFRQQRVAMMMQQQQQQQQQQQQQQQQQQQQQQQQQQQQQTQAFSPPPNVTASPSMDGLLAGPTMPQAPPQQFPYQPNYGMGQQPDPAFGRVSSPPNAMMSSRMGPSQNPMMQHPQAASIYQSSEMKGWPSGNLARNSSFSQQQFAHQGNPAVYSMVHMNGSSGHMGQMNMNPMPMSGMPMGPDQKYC

[5] = system: transactivating tegument protein VP16 (Human herpesvirus 1), Gal4-VP16 luciferase reporter; test: VP16 transactivation inhibitors, counter-screen for SRC3 inhibitor project, cell-based, luminescence, high throughput (AID 588794; in the data active = inhibition above about 30%); settings: mammalian cells, VP16-driven luciferase reporter luminescence; at 3.6 µM; stronger effect = higher value

CS(=O)(=O)c1sc2nc(-c3ccccc3)cc(-c3ccccc3)c2c1N
inhibition [1]: 31.1% (active)
inhibition [2]: 31.6%
inhibition [3]: -0.85%

O=C(CCN1C(=O)c2ccccc2C1=O)NNC(=O)c1ccc(Cl)cc1Cl
inhibition [1]: -3.93%
inhibition [2]: -2.36%
inhibition [3]: 1.44%

S=C(Nc1cccc2ccccc12)NN1CCCCCC1
inhibition [4]: 43.8% (active)
inhibition [5]: 33% (active)

CCOc1c(Br)cc(CNC2CCCCCCC2)cc1OC
inhibition [4]: -5.01%
inhibition [5]: -0.26%

COc1ccccc1NC(=O)Nc1nnc(Cc2ccccc2F)s1
inhibition [4]: 5.82%
inhibition [5]: 20.4%

CCc1ccc2nc3nc(C)cc(C)c3c(N)c2c1
inhibition [4]: 20.2%
inhibition [5]: 32.7% (active)

C/C(=N\NC(=O)c1cc(-c2cccnc2)nc2ccccc12)c1ccc(O)cc1O
inhibition [4]: 48.4% (active)
inhibition [5]: 29.9% (active)

COc1ccc(O)c(-c2[nH]ncc2C(=O)c2ccccc2)c1
inhibition [4]: 26.3%
inhibition [5]: 18.6%

Cc1cc(SCC(=O)N/N=C/c2ccc(O)cc2O)c(C)cc1Br
inhibition [4]: 20.6%
inhibition [5]: 23.2%

CCOc1ccc(-c2cc(C)n3nc(C(N)=O)cc3n2)cc1
inhibition [4]: 32.9%
inhibition [5]: 23.3%

C#CC(=O)N(c1cc(OC)ccc1OC)C(C(=O)NC1CCCC1)c1cccs1 (centres undefined)
inhibition [4]: 49.7% (active)
inhibition [5]: 7.33%

COc1ccc(NC(=O)c2cc(C3CC3)nc3c2cnn3C(C)C)cc1OC
inhibition [4]: -12.8%
inhibition [5]: -3.62%

CC(C(=O)c1ccc(-c2ccccc2)cc1)[n+]1ccccc1 (centres undefined)
inhibition [4]: 5.63%
inhibition [5]: 19.5%

COc1ccc(Cl)cc1C(=O)Nn1c(-c2cccs2)nc2ccccc2c1=O
inhibition [4]: 25.5%
inhibition [5]: 22.1%

COc1ccc(-c2ncncc2-c2ccc(Cl)cc2)c(O)c1
inhibition [4]: 25.1%
inhibition [5]: 22.8%

COCC(C)NS(=O)(=O)c1ccc(C(=O)NC(Cc2ccccc2)c2ccccc2)cc1 (centres undefined)
inhibition [4]: 17.7%
inhibition [5]: 0.32%

Cc1cccc(N2CCN(C(=O)C3CCN(c4ncnc5c4nc4n5CCCCC4)CC3)CC2)c1C
inhibition [4]: -4.11%
inhibition [5]: 11.5%

c1ccc2c(c1)OCC(CNc1ncnc3sccc13)O2 (centres undefined)
inhibition [4]: 1.57%
inhibition [5]: 37.9% (active)

CC(=O)Nc1ccc(NC(=O)c2ccc(N(Cc3ccccc3C)S(C)(=O)=O)cc2)cc1
inhibition [4]: -0.29%
inhibition [5]: -7.31%

COc1ccc(C)cc1NS(=O)(=O)c1ccc(NC(=O)CN(c2cc([N+](=O)[O-])ccc2C)S(C)(=O)=O)cc1
inhibition [4]: 58.6% (active)
inhibition [5]: -20%

NC(=S)Nc1cc(Cl)cc(Cl)c1
inhibition [4]: 23.7%
inhibition [5]: 20.4%

O=C(NNC(=O)c1cccnc1SCc1cccc([N+](=O)[O-])c1)c1ccccn1
inhibition [4]: 34.4%
inhibition [5]: 30.1% (active)

CC1CCCCC12NC(=O)N(CC(=O)N1CCN(Cc3ccc(C#N)cc3)CC1)C2=O (centres undefined)
inhibition [4]: -3.89%
inhibition [5]: 6.63%

CCc1cccc(CC)c1NC(=O)CSc1nc2ccc(N3C(=O)C4C(C3=O)[C@H]3C=C[C@@H]4C3)cc2s1 (some centres undefined)
inhibition [4]: 1.87%
inhibition [5]: 10.2%

CCc1nc2ccccc2c(C(=O)OCC(=O)Nc2cccc(S(=O)(=O)N3CCOCC3)c2)c1C
inhibition [4]: 1.17%
inhibition [5]: 8.71%

Cc1ccc(O)c(C(=O)c2cnc3c(c2)COc2ccccc2-3)c1
inhibition [4]: -8.22%
inhibition [5]: 5.53%

O=C(C[n+]1ccccc1)NNc1ccccc1
inhibition [4]: 33.2%
inhibition [5]: 47.4% (active)

COc1ccc(C2OC(=O)CC2C(=O)NCc2ccc(F)cc2)cc1OC (centres undefined)
inhibition [4]: -5.31%
inhibition [5]: -5.19%

Cc1ccc(S(=O)(=O)NCCC(=O)Nc2ccncc2)cc1C
inhibition [4]: -1.9%
inhibition [5]: -0.54%

COc1ccc(-c2cc(C(=O)N3CCN(c4ncccn4)CC3)c3ccccc3n2)c(OC)c1
inhibition [4]: 0.79%
inhibition [5]: -9.7%

CC(C)C[C@H]1CNC(=S)N1C[C@H]1CCCN1C[C@H](Cc1ccc(O)cc1)N1C[C@H](CC(C)C)N(CC2CCCCCC2)C1=S
inhibition [4]: 21.1%
inhibition [5]: 16.3%

CCN(CC)S(=O)(=O)c1cccc(NC(=O)Nc2cccc(C(F)(F)F)c2)c1
inhibition [4]: 13.9%
inhibition [5]: 18%

[O-]C(=C(C(=S)Nc1cccc2ccccc12)[n+]1ccccc1)c1ccc2c(c1)OCCO2
inhibition [4]: 3.21%
inhibition [5]: -0.81%

CCC(C)(CC(=O)O)CC(=O)Nc1cc(C(F)(F)F)cc(C(F)(F)F)c1 (centres undefined)
inhibition [4]: 9.02%
inhibition [5]: -3.88%

CCCn1c(N)c(C(=O)CSc2ncc(C(F)(F)F)cc2Cl)c(=O)[nH]c1=O
inhibition [4]: 14.6%
inhibition [5]: -5.96%

CCCCCc1ccc(OCCOCCn2c[n+](C)c3ccccc32)c(CCCCC)c1
inhibition [4]: 25.3%
inhibition [5]: 36.4% (active)

O=C(Nc1ccc(OC(F)(F)F)cc1)Nc1cccc([N+](=O)[O-])c1
inhibition [4]: -15.5%
inhibition [5]: 1.65%

CCc1ccc(/C=C/c2c([N+](=O)[O-])c(=O)n(C)c(=O)n2C)cc1
inhibition [4]: 39.7%
inhibition [5]: 41.3% (active)

CCN(C(=O)c1cnc(OC)cc1C(F)(F)F)c1ccc(Cl)cc1
inhibition [4]: 9.44%
inhibition [5]: 4.62%

Cc1cccc(/C=N/n2c(-c3ccncc3)n[nH]c2=S)c1
inhibition [4]: 11.2%
inhibition [5]: 2.95%

COc1ccc(Cl)cc1NC(=O)CN(C)CC(=O)Nc1c(C)n(C)n(-c2ccccc2)c1=O
inhibition [4]: 14.8%
inhibition [5]: 4.85%
